This is an account of results in PubChem BioAssay (Tox21).

SMILES strings stand for the structures. Inconclusive results are not listed. The source made the active and inactive calls. The call rests on the fitted dose curve.
On the % scale 0 is the no-effect control and ±100 the full control effect.

This test in a line: qHTS assay for small molecules that induce genotoxicity in human embryonic kidney cells expressing luciferase-tagged ATAD5 - cell viability (AID 651634). Further: nearly all actives have a fitted effect of over 25% in size. To be noted: HEK293T ATAD5-luc cells viability, CellTiter-Fluor, 15.5 h; series mostly up to 83.3 µM; activity, negative = cytotoxicity: at the top concentration. The source says:
National Center for Advancing Translational Sciences [NCATS]
NIH Chemical Genomics Center [NCGC]
U.S. Environmental Protection Agency [EPA]
National Institutes of Environmental Health Sciences [NIEHS]
National Toxicology Program [NTP]
U.S. Food and Drug Administration [FDA]
Enhanced Level of Genome Instability Gene 1 (ELG1; human ATAD5) protein levels increase in response to various types of DNA damage. Using a luciferase reporter-gene tagged with ElG1, a cell-based assay [developed by Kyungjae Myung, NHGRI, NIH] was used to measure the induction of ATAD5 in human embryonic kidney cells (HEK293T). So, increase in luciferase activity can be used to identify the compounds that cause genetic stress. In addition to genotoxicity, these cells were also used to test for cytotoxicity by measuring the protease activity within live cells.
Tox21 Assay Protocol Summary:
For cytotoxicity screening, 2,000 cells in 5 uL/well were dispensed into white, solid-bottom 1536-well plates using a Multidrop Combi (Thermo Scientific) dispenser. Following transfer of 23 nL compound or DMSO vehicle by a pin tool, the plates were incubated 15.5 hr at 37C and 5% CO2. 1 ul CellTiter-Fluor reagent (Promega, Madison, WI) was then added to each plate and following 30 min incubation at 37C, fluorescence intensity was quantified on a ViewLux CCD-based plate reader.
In general terms: qHTS replaces the single test concentration by a dilution series.
Turning to `CCC(=O)OC(C)c1ccccc1` (stereo not given), the “activity, negative = cytotoxicity” value is 8.42% (inactive).
Turning to `CCCCOCCOCCOCc1cc2c(cc1CCC)OCO2`, the Potency result was “inactive”.
Take `COc1ccc2c(c1)c(CC(=O)OCC(=O)O)c(C)n2C(=O)c1ccc(Cl)cc1`: the “activity, negative = cytotoxicity” value is -4.3% (inactive).
Regarding `CC(C)(CC(=O)O)C(=O)O`, the “activity, negative = cytotoxicity” value was 15.8% (inactive).
Take `CCC(C)C1CCCCC1=O` (stereo not given): the “activity, negative = cytotoxicity” value was 12% (inactive).
As to `O=C1CCCCCCCCCCCN1`, the Potency entry was “inactive”.
Turning to `O=C1CC2CC1C1CCCC21` (stereo not given), the “activity, negative = cytotoxicity” value was 12.1% (inactive).
`CCCCCCCCCCCCCCCCC`: the “activity, negative = cytotoxicity” value was 21% (inactive).
On the same count and under the same terms, the same measure for `N=C(N)c1ccc(OCCCOc2ccc(C(=N)N)cc2)cc1`: -18.6% (inactive).
On to `COC(=O)c1c(Cl)c(Cl)c(C(=O)OC)c(Cl)c1Cl`, for which the Potency entry was “inactive”.
For `CC(=O)OC/C=C(\C)CC/C=C(\C)CCC=C(C)C`, the “activity, negative = cytotoxicity” value was 7.46% (inactive).
`O=S(O)CO`: the Potency entry is “inactive”.
For `CCCCC/C=C\CCC=O`, the “activity, negative = cytotoxicity” value is 11.7% (inactive).
The same measure, in the same setting: then `Brc1c(NC2=NCCN2)ccc2nccnc12`, with 19.4% (inactive); and `O=C(CCCN1CCC(O)(c2cccc(C(F)(F)F)c2)CC1)c1ccc(F)cc1`, with -3.25% (inactive); and `NC(CSCC(=O)O)C(=O)O` (stereo not given), with 29.1% (inactive).
Still for that read-out and setting: the same measure for `NC(=O)COCCN1CCN(C(c2ccccc2)c2ccc(Cl)cc2)CC1` (stereo not given): -13.2% (inactive).
For `CC1(C)CO[C@@H](CC(=O)O)CN1`, the “activity, negative = cytotoxicity” value was 17.1% (inactive).
`NC(=O)c1ccc(N)cc1`: the “activity, negative = cytotoxicity” value was 3.26% (inactive).
On the same count and under the same terms, then `CC(C)(C)NCCNC(C)(C)C`, with 17% (inactive).
Still for that read-out and setting: the same measure for `N=C(N)c1ccc2cc(OC(=O)c3ccc(N=C(N)N)cc3)ccc2c1`: 18.2% (inactive).
For `OC[C@]1(O)OC[C@@H](O)[C@H](O)[C@@H]1O`, the Potency entry was “inactive”.
For `CS(=O)(=O)O`, the “activity, negative = cytotoxicity” value is 15.7% [at 95.3 µM] (inactive).
The same measure, in the same setting: the same measure for `NC(=O)c1ccc([N+](=O)[O-])cc1`: 7% (inactive); for `Cc1[nH]c(=O)c(C#N)cc1-c1ccc2nccn2c1`: 13.9% (inactive).
As for `COC(C)(C)CCCC(C)CC=O` (stereo not given), the “activity, negative = cytotoxicity” value is 13% (inactive).
In the case of `CCCCCCCCCCCCCC=O`, the activity, negative = cytotoxicity was 13.3% [at 8.08 µM] (inactive).
Still for that read-out and setting: the same measure for `CCCCCCOC(=O)CCCCC(=O)OCCCCCC`: 18.9% (inactive).
`CCCCCCCCCCCCN(CCCCCCCCCCCC)CCCCCCCCCCCC`: the “activity, negative = cytotoxicity” value is 14.7% (inactive).
Take `N[C@H]1CN(c2c(F)cc3c(=O)c(C(=O)O)cn(C4C[C@H]4F)c3c2Cl)CC12CC2` (stereo not given in full): the “activity, negative = cytotoxicity” value is 11.8% (inactive).
`O=c1cc(-c2ccccc2)oc2ccccc12`: the Potency entry is “inactive”.
For `CCO/C([O-])=N/c1c[n+](N2CCOCC2)no1`, the “activity, negative = cytotoxicity” value was 10.8% [at 39.1 µM] (inactive).
The same measure, in the same setting: the same measure for `CCCCNC(=O)NCCCC`: 20.2% (inactive).
Regarding `OC(CCN1CCCCC1)(c1ccccc1)C1CC2C=CC1C2` (stereo not given), the Potency result is “inactive”.
Take `COC(=O)c1ccc(C)cc1C1=NC(C)(C(C)C)C(=O)N1` (stereo not given): the “activity, negative = cytotoxicity” value is 9.94% (inactive).
Still for that read-out and setting: then `CCN(Cc1ccncc1)C(=O)C(CO)c1ccccc1` (stereo not given), with 5.71% (inactive); and `CCn1ccnc1CC1COc2ccccc2O1` (stereo not given), with 42.2% (inactive).
In the case of `C=C[Si](OC(=C)C)(OC(=C)C)OC(=C)C`, the “activity, negative = cytotoxicity” value was 10.2% (inactive).
On the same count and under the same terms, then `FC1(F)C(F)(F)C(F)(F)C2(F)C(F)(F)C(F)(F)C(F)(F)C(F)(F)C2(F)C1(F)F` (stereo not given), with 14.4% (inactive); and `O=C1CCCC(=O)C1`, with -6.11% (inactive).
